AmpC inh detg: inhibitors of E. coli AmpC beta-lactamase with detergent; P00811; AmpC hydrolysis of nitrocefin, absorbance 480 nm, 0.01% Triton; Potency, µM (doses to about 114 µM), hits mostly inhibitors; 370,000 compounds, 0.041% hits; note: nearly all actives have a fitted effect of over 25% in size
Target sequence (P00811 whole entry, looked up): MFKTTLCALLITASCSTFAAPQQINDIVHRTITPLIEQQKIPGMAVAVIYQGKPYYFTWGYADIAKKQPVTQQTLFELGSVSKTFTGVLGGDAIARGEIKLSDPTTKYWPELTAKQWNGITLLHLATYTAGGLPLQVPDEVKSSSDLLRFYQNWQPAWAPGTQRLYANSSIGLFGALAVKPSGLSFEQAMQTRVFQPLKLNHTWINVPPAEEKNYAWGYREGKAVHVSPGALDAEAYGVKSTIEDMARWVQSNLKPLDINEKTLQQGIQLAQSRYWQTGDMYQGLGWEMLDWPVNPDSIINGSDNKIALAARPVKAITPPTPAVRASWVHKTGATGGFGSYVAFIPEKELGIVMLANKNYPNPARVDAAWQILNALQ
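20 mM phosphate pH 7.0 + 0.01% (detergent screen) or 0.0001% Triton X-100; 5.3 nM AmpC reagent; cpd preinc 15 min RT; nitrocefin (800 uM stock) to start; A480 q20 s × 4 min; Activity was normalised to no-enzyme and no-compound control wells.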
AMA1-RON2 inh: inhibitors of Plasmodium falciparum AMA1-RON2 interaction; 360,000 compounds, 0.2% hits; AlphaScreen AMA1-biotinylated RON2 peptide binding; Potency, µM (titrated, usually from 58.2 µM), actives largely listed as inhibitors; note: nearly all actives have a fitted effect of over 45% in size
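AMA1 (3D7) with his tag at 25 nM final met compounds first, then biotinylated RON2 peptide at 25 nM; detection used donor plus acceptor beads, 10 µg/mL apiece, read by AlphaScreen after 30 min at room temperature.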
Pf growth 96h: inhibits malaria parasite growth, 96 h | P. falciparum luciferase reporter growth, 96 h | Potency, µM (titrated, usually from 28.7 µM), hits mostly inhibitors | 320,000 compounds, 6.9% hits
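Two parasite generations (96 h, 37 C, 5% CO2) of compound exposure in infected erythrocytes (0.05% parasitemia, 2% hematocrit). Luciferase-reporter P. falciparum; decreased luminescence indicates inhibited growth, aimed at apicoplast-acting delayed death.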
HCV inh: inhibitors of hepatitis C virus infection; Potency, µM (titrated, usually from 41.8 µM), usual class: inhibitors; 340,000 compounds, 3.4% hits; Huh7.5.1 HCVcc-Cre infection, luciferase reporter, 44 h
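Compounds are dispensed onto cells plated 4 h earlier at 1,000 per well, with HCVcc-Cre virus (about 0.5 moi) added next. Following 44 h of culture, luminescent signal is measured for 15 sec after 15 min with substrate at room temperature.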
Pf growth 48h: P. falciparum growth inhibition at 48 hours (one generation); P. falciparum luciferase growth in erythrocytes, 48 h; Potency, µM (series often up to 28.7 µM), usual class: inhibitors; 310,000 compounds, 5.9% hits
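Compounds are pin-transferred into medium, infected erythrocytes (2% hematocrit, 0.1% parasitemia final) are added, and plates sit one parasite generation at 37 C in 5% CO2. Detection reagent is then added and luminescence measured.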
AmpC no deterg: inhibitors of E. coli AmpC beta-lactamase without detergent; P00811; AmpC nitrocefin hydrolysis, absorbance 480 nm, 0.0001% Triton; Potency, µM (highest dose often 57.1 µM), actives largely listed as inhibitors; 330,000 compounds, 0.52% hits; AID 485341; note: nearly all actives have a fitted effect of over 20% in size
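AmpC (5.3 nM in the dispensed reagent) in 20 mM phosphate pH 7.0 with 0.01% (detergent screen) or 0.0001% Triton X-100 was preincubated with compounds for 15 min at room temperature. Nitrocefin was then added from an 800 uM solution, and hydrolysis was followed at 480 nm.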
Numbers stand for hits; 0 = inactive; ? = inconclusive; - = no result given; [ ] = another dose, or the depositor's remark. An excerpt weighted towards active compounds, which were near 11% of everything screened. Calls come from the whole dose curve; as a rule, active = well fitted curve in the direction sought with a large enough effect; inconclusive = small, poorly fitted or top-dose-only effect, or another doubt; inactive = no such curve, though single readings can be large; an effect the other way counts as inactive or inconclusive.

SMILES	AmpC inh detg	AMA1-RON2 inh	Pf growth 96h	HCV inh	Pf growth 48h	AmpC no deterg
COc1ccc(-n2c(Cc3ccccc3)nnc2SCC(=O)N2CCCc3ccccc32)cc1	?	0	?	?	11.7µM	0
COc1ccc(C2Nc3ccccc3C(=O)N2c2ccc(C)cc2)cc1Cn1nc(C)c([N+](=O)[O-])c1C (stereo unspecified)	0	0	?	?	?	0
CCC1CCCCN1C(=O)Cn1c(=O)n(-c2ccccc2C(F)(F)F)c(=O)c2c(C)c(C(=O)N(C)C)sc21 (stereo unspecified)	0	-	-	-	-	-
CCCn1nc(NC(=O)C2CCCO2)c2cc3cc(C)ccc3nc21 (stereo unspecified)	0	1.12µM	-	0	0	0
CN1c2ccc(Cl)cc2C(=O)NC1C1CC=CCC1 (stereo unspecified)	0	0	12µM	0	0	0
Cc1ccc(-c2ccccc2)n1-c1ccc(C(=O)O)cc1	0	0	0	0	0	0
CCN(CC)c1ccc(S(=O)(=O)N2CCOCC2)cc1NC(=O)CSC(=S)N1CCCC1	0	0	10µM	?	?	0
CCOc1ccc(OCC)c(-c2c(=O)n(OCc3ccc(C(C)(C)C)cc3)c3ccccc3[n+]2[O-])c1	0	0	11.7µM	0	?	0
CCCCCCCCCC[n+]1cccc2c3ccccc3ccc21	0	0	?	4µM	2.1µM	0
CCOC(=O)c1c(C)oc2nc(C)nc(NCCCN3CCN(c4ccccc4OC)CC3)c12	0	-	-	-	-	-
COc1ccc(Cn2c(C)nc3oc4cc(OC)ccc4c(=O)c3c2=O)cc1	?	0	?	0	?	0
COc1ccc(N2CCN(C(=O)c3c(C)oc4ncnc(N5CCCCC5)c34)CC2)cc1	0	-	-	-	-	-
COc1ccc(CNC(=O)CCc2c(C)nc3nc(CNC(=O)OC(C)(C)C)nn3c2C)cc1	0	-	-	-	-	-
Cc1nn(Cc2ccccc2)c(C)c1C(=O)OCC(=O)c1cc(C)n(C2CC2)c1C	0	0	-	?	15µM	0
CCOc1ccc(OCC)c(S(=O)(=O)N2CCN(c3cccc(C)c3C)CC2)c1	0	-	-	-	-	-
Cc1ccc(S(=O)(=O)N2CCN(c3ccccc3)CC2)cc1C(N)=O	?	0	13µM	0	0[5.75 µM]	0
CCOc1ccc(OCc2ccc(C(=O)NCc3ccncc3)o2)cc1	?	0	0	7.1µM	0	0
O=C(Nc1ccc(Cc2ccncc2)cc1)C1CCC(N2C(=O)C3C4C=CC(C5CC45)C3C2=O)CC1 (stereo unspecified)	0	0	-	8.9µM	?	0
Cc1ncc(CO)c(CNc2ccc(Oc3ccccc3)cc2)c1O	0	0	0	11.2µM	?	0
CCc1ccc(NC(=O)c2sc3nc(C)c(Cl)c(C)c3c2NC(=O)c2ccccc2)cc1	0	-	-	-	-	-
Oc1cccc2ccc(/C=C/c3c(F)cccc3Cl)nc12	0	0	0	11µM	0	0
C(=C\c1ccccc1)/C=N/Nc1nc2ccccc2[nH]1	0	0	3.29µM	0	?	0
CCc1ccccc1NC(=S)NCCSc1ccc(Cl)cc1	?	0	4.1µM	0	?	0
Cc1cccc(-c2noc(CSc3nc(-c4ccc(F)cc4)cc(=O)[nH]3)n2)c1	0	-	-	-	-	-
Cc1ccc(Sc2ccc(N3CCC(C(=O)Nc4ccc(C)c(F)c4)CC3)nn2)cc1	0	-	-	-	-	-
SMILES	AmpC inh detg	AMA1-RON2 inh	Pf growth 96h	HCV inh	Pf growth 48h	AmpC no deterg
Cc1ccc(-c2nc3scc(CCNS(=O)(=O)c4c(C)noc4C)n3n2)cc1	0	-	-	-	-	-
Cc1cc(-n2c(C)cc(C(=O)CSc3nnnn3-c3ccc(Cl)cc3)c2C)no1	?	0	12µM	?	12µM	0
NS(=O)(=O)c1ccc(CCNC(=O)c2nc(SCc3ccccc3F)ncc2Cl)cc1	0	-	-	-	-	-
O=C(Nc1ccc(F)cc1)[C@H](CSCc1ccccc1)N1Cc2ccccc2C1=O	0	-	-	-	-	-
CC1CCCC(C)N1/N=C/C=C/c1ccccc1[N+](=O)[O-] (stereo unspecified)	0	16µM	0	0	0	0[11.4 µM]
O=C(NCC1CC1)c1ccc(Nc2nc3ccc(Br)cc3[nH]2)cc1	0	0	12µM	?	?	0
C#CCOCCOCCOCCNc1nc(N2CCOCC2)nc(N2CCN(C(=O)[C@H](Cc3cc4ccccc4[nH]3)n3cc([C@@H](N)Cc4ccc(O)cc4)nn3)CC2)n1	0	0	1.85µM	0	?	0
O=C(CC(NCc1cccnc1)C(=O)O)Nc1ccc(F)cc1 (stereo unspecified)	0	-	-	-	-	-
CCN(CCNC(=O)c1ccc(CSc2nc3ccncc3[nH]2)cc1)c1ccccc1	0	0	0	?	10µM	0
CCOc1ccc(NC(=O)c2nc3nc(C)cc(C(F)F)n3n2)cc1	0	-	-	-	-	-
Cc1ccc(C(OCC(C)(C)C[N+](C)(C)C)c2ccccc2)cc1 (stereo unspecified)	0	0	?	0	1.31µM	0
NS(=O)(=O)c1ccc(NC(=O)/C=C/c2cn(-c3ccccc3)nc2-c2cccc(Cl)c2)cc1	0	0	0	?	10.4µM	2.51µM
Cc1ccc(-c2csc(N(CCCN(C)C)C(=O)c3ccco3)n2)cc1	0	0	0	?	0	0
Cn1nnc(NC(=S)NC(=O)c2cc(Cl)ccc2Cl)n1	0	0	4.1µM	0	8.3µM	0
Cc1cccc(NC(=O)C2CCN(S(=O)(=O)c3c(C)c(C)cc(C)c3C)CC2)n1	?	0	0	?	?	0
COc1ccc(N=C2O/C(=C/c3sc(=S)n(CC4CCCO4)c3O)N=C2C#N)cc1 (stereo unspecified)	0	0	15µM	0	?	0
Cc1cc(C)c(S(=O)(=O)Nc2ccc(-c3ccc(N4CCCCC4)nn3)cc2)c(C)c1	0	-	-	-	-	-
Cc1ccc(CNC(=O)C(=O)NCC(c2cccnc2)N2CCN(c3ccccc3F)CC2)cc1 (stereo unspecified)	0	-	-	-	-	-
Cc1cc(C2N=C(N)Nc3nc4ccccc4n32)c(C)n1-c1ccccc1Cl (stereo unspecified)	0	0	0	0	-	0
Cc1nnc2ccc(-c3cccc(NS(=O)(=O)c4ccccc4[N+](=O)[O-])c3)nn12	0	0	2.9µM	0	0	0
O=C(NCCc1ccccc1)c1ccc(Cl)c(S(=O)(=O)N2CCCC2)c1	0	0	10µM	10µM	0	0
COc1cc(N/N=C/c2ccccc2O)ncn1	0	0	?	?	?	0
CCN(CC)S(=O)(=O)N1CCC(C(=O)NCc2ccco2)CC1	0	0	0	0	0	0
COc1ccc(CN2CCCN(CC(=O)Nc3cc(C)ccc3C)S2(=O)=O)cc1	0	-	-	-	-	-
COc1ccc(C23CC4CC(CC(C4)C2)C3)cc1C(=O)NCCN(C)C	0	0	12µM	0	?	0
c1cnc2ccc(C(c3nnnn3C3CCCC3)N3CCN(c4nc5ccccc5s4)CC3)cc2c1 (stereo unspecified)	0	0	0	?	5.22µM	0
